# Source: paper PMC8384837, “Expanding the binding specificity for RNA recognition by a PUF domain”
# Residue numbers refer to the chain shown, from its start.
# Columns and labels:
# Assay in all cases: yeast three-hybrid, YBZ-1, SC-Leu-His + 0.5 mM 3-AT, 4 days
# Conditions in all cases: tags: N-Gal4 AD-HA kept; label: inside an RPR1-promoter hybrid RNA with tandem MS2 sites; ssRNA
# PUM1 PUF domain R6-FRL = target: T1, PUM1 PUF domain R6-FRL (Homo sapiens, UniProt Q14671 828-1176, N1043F;Y1044R;Q1047L)
# T1 sequence: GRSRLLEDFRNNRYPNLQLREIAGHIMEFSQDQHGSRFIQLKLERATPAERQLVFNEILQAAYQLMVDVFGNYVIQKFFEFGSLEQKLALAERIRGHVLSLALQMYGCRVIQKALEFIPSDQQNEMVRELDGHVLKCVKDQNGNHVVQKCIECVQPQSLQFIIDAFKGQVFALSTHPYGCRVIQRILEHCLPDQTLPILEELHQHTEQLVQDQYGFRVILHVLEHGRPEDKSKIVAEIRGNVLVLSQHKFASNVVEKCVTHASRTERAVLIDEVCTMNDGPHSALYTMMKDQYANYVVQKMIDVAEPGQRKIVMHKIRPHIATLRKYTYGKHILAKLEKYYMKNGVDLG
# In short: (§1)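 Each repeat of the Pumilio-1 PUF domain was randomized at its three base-contacting residues, and these libraries were co-expressed from a centromeric plasmid with matching RNA elements in strain YBZ-1. After four days on SC-Leu (input) or SC-Leu-His + 0.5 mM 3-AT (selection), the repeat regions were PCR-amplified and Illumina-sequenced. The interaction score compares variant frequency between input and selection as a log change, computed in log2 with a pseudocount of 1 for absent variants.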
# PUM1 PUF domain R7-KGG = PUM1 PUF domain R7-KGG (Homo sapiens, UniProt Q14671 828-1176, S1079K;N1080G;E1083G)
# In short: as §1
# PUM1 PUF domain R1-SRR = PUM1 PUF domain R1-SRR (Homo sapiens, UniProt Q14671 828-1176, Q867R)
# In short: as §1
# PUM1 PUF domain R1-GVR = PUM1 PUF domain R1-GVR (Homo sapiens, UniProt Q14671 828-1176, S863G;R864V;Q867R)
# In short: as §1
# PUM1 PUF domain R6-SWE = target: T2, PUM1 PUF domain R6-SWE (Homo sapiens, UniProt Q14671 828-1176, N1043S;Y1044W;Q1047E)
# T2 sequence: T1 sequence with F216S, R217W, L220E
# In short: as §1
# PUM1 PUF domain R8-RCK = PUM1 PUF domain R8-RCK (Homo sapiens, UniProt Q14671 828-1176, N1122R;Y1123C;Q1126K)
# In short: as §1
# PUM1 PUF domain R4-VNA = PUM1 PUF domain R4-VNA (Homo sapiens, UniProt Q14671 828-1176, N971V;H972N;Q975A)
# In short: as §1
# PUM1 PUF domain R5-QNG = PUM1 PUF domain R5-QNG (Homo sapiens, UniProt Q14671 828-1176, C1007Q;R1008N;Q1011G)
# In short: as §1
sequence,measurement,setting,value
GGCUAGAACUAGUGGAUCCCCCGGCGCCCGGCGGCUCGAGCCCGGGUAAGUGUAAAUAGUCUGCAUGCCGCCGGGCGCCAUGCCUGCAGGUCGACUCUAGAAAACAUG,binding signal,PUM1 PUF domain R6-FRL,2.93 log2 enrichment (interaction score)
GGCUAGAACUAGUGGAUCCCCCGGCGCCCGGCGGCUCGAGCCCGGGUAAGUUUAAAUAGUCUGCAUGCCGCCGGGCGCCAUGCCUGCAGGUCGACUCUAGAAAACAUG,binding signal,PUM1 PUF domain R7-KGG,2.69 log2 enrichment (interaction score)
GGCUAGAACUAGUGGAUCCCCCGGCGCCCGGCGGCUCGAGCCCGGGUAAGUGUAAAUUGUCUGCAUGCCGCCGGGCGCCAUGCCUGCAGGUCGACUCUAGAAAACAUG,binding signal,PUM1 PUF domain R1-SRR,1.58 log2 enrichment (interaction score)
same,binding signal,PUM1 PUF domain R1-GVR,2.24 log2 enrichment (interaction score)
GGCUAGAACUAGUGGAUCCCCCGGCGCCCGGCGGCUCGAGCCCGGGUAAGUGUAAAUCGUCUGCAUGCCGCCGGGCGCCAUGCCUGCAGGUCGACUCUAGAAAACAUG,binding signal,PUM1 PUF domain R1-SRR,3.51 log2 enrichment (interaction score)
same,binding signal,PUM1 PUF domain R1-GVR,3.35 log2 enrichment (interaction score)
GGCUAGAACUAGUGGAUCCCCCGGCGCCCGGCGGCUCGAGCCCGGGUAAGUGGAAAUAGUCUGCAUGCCGCCGGGCGCCAUGCCUGCAGGUCGACUCUAGAAAACAUG,binding signal,PUM1 PUF domain R6-SWE,4.47 log2 enrichment (interaction score)
GGCUAGAACUAGUGGAUCCCCCGGCGCCCGGCGGCUCGAGCCCGGGUAAGUGAAAAUAGUCUGCAUGCCGCCGGGCGCCAUGCCUGCAGGUCGACUCUAGAAAACAUG,binding signal,PUM1 PUF domain R6-SWE,4.09 log2 enrichment (interaction score)
GGCUAGAACUAGUGGAUCCCCCGGCGCCCGGCGGCUCGAGCCCGGGUAAGCGUAAAUAGUCUGCAUGCCGCCGGGCGCCAUGCCUGCAGGUCGACUCUAGAAAACAUG,binding signal,PUM1 PUF domain R8-RCK,2.23 log2 enrichment (interaction score)
GGCUAGAACUAGUGGAUCCCCCGGCGCCCGGCGGCUCGAGCCCGGGUAAGUGUACAUAGUCUGCAUGCCGCCGGGCGCCAUGCCUGCAGGUCGACUCUAGAAAACAUG,binding signal,PUM1 PUF domain R4-VNA,1.65 log2 enrichment (interaction score)
GGCUAGAACUAGUGGAUCCCCCGGCGCCCGGCGGCUCGAGCCCGGGUAAGUGUAUAUAGUCUGCAUGCCGCCGGGCGCCAUGCCUGCAGGUCGACUCUAGAAAACAUG,binding signal,PUM1 PUF domain R4-VNA,3.11 log2 enrichment (interaction score)
GGCUAGAACUAGUGGAUCCCCCGGCGCCCGGCGGCUCGAGCCCGGGUAAGUGUUAAUAGUCUGCAUGCCGCCGGGCGCCAUGCCUGCAGGUCGACUCUAGAAAACAUG,binding signal,PUM1 PUF domain R5-QNG,2.88 log2 enrichment (interaction score)
